activation, Potency and viability data for 21 compounds are collected here from PubChem BioAssay (NCATS).

Experiment [1] has as its target Cellular tumor antigen p53 (Homo sapiens) (UniProt P04637). The experiment is described as follows: Primary qHTS for small molecule compounds that upregulate eGFP-tagged delta133p53alpha (in N-terminal) cells. (AID 2060322). Also: nearly all actives have a fitted effect of over 75% in size. Also: potency is read from the fitted curve at half-maximal effect.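 As to activation: series mostly up to about 56 µM; 0% = DMSO vehicle and 100% = reference activator.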 The conditions noted are these: NCI-H358 eGFP-delta133p53alpha fluorescence, 24 h; activation: stronger effect = higher value. A digest of the protocol:
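NCI-H358 cells pre-induced 24 h with 10 ng/ml doxycycline to express N-terminal eGFP-delta133p53alpha, then dosed 24 h at 37C without doxycycline; fixed, Hoechst-stained, GFP intensity by laser scanning cytometry, normalized to DMSO (0%) and 57.5 uM 5-azacytidine (100%).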
(qHTS replaces the single test concentration by a dilution series.)

In experiment [2] the target is Retinaldehyde dehydrogenase 3 (Homo sapiens) (UniProt P47895). The experiment can be described thus: qHTS for Inhibitors of the Aldehyde Dehydrogenase Family (ALDH1A3) Primary screen (AID 2061315).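 Also: plate controls were DMSO vehicle for no effect and reference inhibitor for full effect.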
Experiment [3] in a line: BET inhibitor-based combinations targeting novel dependencies in MECOM-rearranged (r) AML: SET-2 cell line (AID 2202231). Also: nearly all actives have a fitted effect of over 35% in size. Also: potency is read from the fitted curve at half-maximal effect.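 As to viability: plate controls were DMSO treated cells for no effect and wells without cells for full effect.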 The note with it: SET-2 AML cells viability, CellTiter-Glo luminescence, 48 h; viability: stronger effect = lower value, concentration not given here. A digest of the protocol:
(§1)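 Cells were plated at 500 per well and exposed to an 11-point dose series of each drug for 48 hr. Viability was measured by CellTiter-Glo luminescence, normalized to DMSO and empty-well controls, and summarized as AUC and per-cell-line Z-AUC.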
(In general: In ATP-based viability assays light output follows the ATP content of the culture.)

Experiment [4] in a line: BET inhibitor-based combinations targeting novel dependencies in MECOM-rearranged (r) AML: OCI-AML3 cell line (AID 2202232). Also: nearly all actives have a fitted effect of over 35% in size. Also: potency is read from the fitted curve at half-maximal effect. The conditions noted are these: Potency: OCI-AML3 viability. A digest of the protocol:
as §1

A short description of experiment [5]: BET inhibitor-based combinations targeting novel dependencies in MECOM-rearranged (r) AML: MV-4-11 cell line (AID 2202233). Also: nearly all actives have a fitted effect of over 45% in size. Also: potency is read from the fitted curve at half-maximal effect. A digest of the protocol:
(§2)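 Activity is given as area under the curve and as Z-AUC, mean-centred within each cell line. It comes from 11-point dose curves normalized to DMSO and empty wells. CellTiter-Glo luminescence was read after 48 hr drug exposure of 500 cells/well.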

Experiment [6] is described as follows: BET inhibitor-based combinations targeting novel dependencies in MECOM-rearranged (r) AML: HNT-34 cell line (AID 2202234). Also: nearly all actives have a fitted effect of over 35% in size. Also: potency is read from the fitted curve at half-maximal effect. A digest of the protocol:
as §2

Experiment [7] is described as follows: BET inhibitor-based combinations targeting novel dependencies in MECOM-rearranged (r) AML: UCSD-AML1 cell line (AID 2202235). Also: nearly all actives have a fitted effect of over 40% in size. Also: potency is read from the fitted curve at half-maximal effect. The gist of the method:
as §2

The nature of experiment [8]: BET inhibitor-based combinations targeting novel dependencies in MECOM-rearranged (r) AML: AML-194 cell line (AID 2202237; also: nearly all actives have a fitted effect of over 40% in size; also: potency is read from the fitted curve at half-maximal effect). The gist of the method: as §1
Experiment [9] in a line: BET inhibitor-based combinations targeting novel dependencies in MECOM-rearranged (r) AML: AML-191 cell line (AID 2202236; also: nearly all actives have a fitted effect of over 35% in size; also: potency is read from the fitted curve at half-maximal effect). A digest of the protocol:
as §1

Molecules are shown by their SMILES. Several values for one entry are separate records, joined by “and”; a condition that tells them apart may be missing. Identical values can stand only once. Records with an inconclusive call do not appear. Unmarked numbers belong to inactive results. Activity calls are given as the source filed them. Calls follow the shape of the dose curve; as a rule, active = well fitted curve in the direction sought with a large enough effect; inconclusive = small, poorly fitted or top-dose-only effect, or another doubt; inactive = no such curve, though single readings can be large; an effect the other way counts as inactive or inconclusive. Residues, ends and D or L forms follow the SMILES beside them.

Sequence of Cellular tumor antigen p53 (Homo sapiens) (P04637 whole entry, looked up): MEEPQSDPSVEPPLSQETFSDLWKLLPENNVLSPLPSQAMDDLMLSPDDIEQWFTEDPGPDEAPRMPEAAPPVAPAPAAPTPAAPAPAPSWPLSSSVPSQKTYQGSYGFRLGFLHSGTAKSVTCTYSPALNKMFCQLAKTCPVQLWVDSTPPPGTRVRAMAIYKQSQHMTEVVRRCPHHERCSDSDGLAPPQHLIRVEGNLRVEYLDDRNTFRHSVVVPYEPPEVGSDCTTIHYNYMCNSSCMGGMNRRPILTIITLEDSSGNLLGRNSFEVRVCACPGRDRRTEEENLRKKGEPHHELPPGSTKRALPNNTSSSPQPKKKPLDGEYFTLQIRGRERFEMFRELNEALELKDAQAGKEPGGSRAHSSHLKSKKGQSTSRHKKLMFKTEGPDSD

`Clc1ccc(C(Cn2ccnc2)OCc2c(Cl)cccc2Cl)c(Cl)c1` (stereo unspecified): the activation in experiment [1] was 27.9% and 17%. In addition, the Potency result in experiment [2] and in experiment [7] was “inactive” each time. For the same compound, the Potency is 26.3 µM (active) in [3]; 10.5 µM (active) in [4]; 18.6 µM (active) in experiment [5]; 26.3 µM (active) in experiment [6]; 18.6 µM (active) in [8].
In the case of `Oc1cc(-c2nc(-c3ccccc3)[nH]c2-c2ccncc2)ccc1Cl`, in experiment [1], the activation is 22.4%. Further, the Potency entry in experiment [2] is “inactive”. The Potency in experiment [4] is 4.17 µM (active); in experiment [5] it was 14.8 µM (active); in [6] it was 7.42 µM (active).
As to `Nc1ccccc1NC(=O)c1ccc(CNc2nccc(-c3cccnc3)n2)cc1`, in [1], the activation was 65.9%. In addition, the Potency entry in [2] is “inactive”. The Potency in experiment [3] was 1.66 µM (active); in experiment [4], 1.32 µM (active); in experiment [5] it was 0.662 µM (active); in experiment [6], 1.86 µM (active); in [7], 1.32 µM (active); in [8], 1.66 µM (active).
Turning to `CC(C)C[C@@H](C(=O)N[C@H](C(=O)OC1CCCC1)c1ccccc1)[C@H](O)C(=O)NO`, the activation in [1] was 10.8%. Further, the Potency in [3] is 14.8 µM (active); in [4], 13.2 µM (active); in [5] it was 3.32 µM (active); in experiment [6] it was 18.6 µM (active); in [7] it was 20.9 µM (active); in [9] it was 20.9 µM (active).
The term viability denotes a read-out of living cells in per cent, often relative to untreated cells. Consider `COC(=O)[C@H](Cc1ccccc1)NC(=O)[C@@H](N)CC(=O)O` (H-Asp-Phe-OMe), for which, in experiment [1], the activation was -35.6% and -14.3%. In experiment [3], the viability was 112%. Also, the Potency result in experiment [4], in experiment [5], in [6], in experiment [7], in experiment [9] and in [8] was “inactive” each time.
With `O=C(Nc1ccc(-c2ccc(Cl)c(Cl)c2)cc1)C1=C(O)c2ccccc2S(=O)(=O)N1`, the activation in experiment [1] is -5.73%. Also, in [2], the Potency result was “inactive”.
Regarding `COC(=O)C1=C(C)NC(C)=C(C(=O)OCCCN2CCC(c3ccccc3)(c3ccccc3)CC2)C1c1cccc([N+](=O)[O-])c1` (stereo unspecified), the activation in experiment [1] was 2.93%. For the same compound, the Potency in [3] is 18.6 µM (active); in experiment [4] it was 29.5 µM (active); in [5], 10.5 µM (active); in experiment [6] it was 18.6 µM (active); in experiment [7], 14.8 µM (active); in experiment [9] it was 26.3 µM (active).
Take `Cc1cc(Nc2ncc3c(n2)N(C)C(=O)N(c2cc(NC(=O)c4cccc(C(F)(F)F)c4)ccc2C)C3)n(C)n1`: the Potency in experiment [1] is 0.432 µM (active); in experiment [3], 0.833 µM (active); in experiment [4], 0.296 µM (active); in experiment [5], 0.0372 µM (active); in [6] it was 0.0263 µM (active); in experiment [7], 0.417 µM (active). Also, the Potency in [9] is 0.235 µM (active).
Take `OC(Cn1cncn1)(Cn1cncn1)c1ccc(F)cc1F`: the activation in [1] was 6.21% and 14.6%. In addition, in experiment [3], the viability is 116%. In addition, the Potency result in experiment [4], in experiment [5], in experiment [6], in [7] and in [9] was “inactive” throughout.
For the compound `O=C(NOCC(O)CO)c1cc(Br)c(F)c(F)c1Nc1ccc(I)cc1F` (stereo unspecified), in experiment [1], the activation is 6.51%. The viability in [3] is 95.8%. Further, the Potency is 0.0166 µM (active) in [4], 0.209 µM (active) in experiment [5] and 1.05 µM (active) in experiment [6].
Consider `O=S(=O)(O)CCSSCCS(=O)(=O)O`, for which the activation in experiment [1] was -2.01%. Also, the viability in experiment [3] was 104%. Further, the Potency result in [4], in experiment [5], in experiment [6], in [7] and in experiment [9] was “inactive” each time.
Take `C[C@](Cc1c[nH]c2ccccc12)(NC(=O)OC1C2CC3CC(C2)CC1C3)C(=O)NC[C@H](NC(=O)CCC(=O)O)c1ccccc1` (stereo partly specified): the activation in experiment [1] is 8.58%. For the same compound, the viability in [3] is 110%. Further, the Potency result in [4] is “inactive”.
On to `COCCCOc1cc(C[C@@H](C[C@H](N)[C@@H](O)C[C@H](C(=O)NCC(C)(C)C(N)=O)C(C)C)C(C)C)ccc1OC`, for which, in experiment [1], the activation was -7.53% and 23.3%. The viability in experiment [3] is 124%. Further, the Potency entry in experiment [4], in experiment [5], in [6], in experiment [7] and in [9] was “inactive” in each case.
With `C[C@@H]1O[C@@H](O[C@@H]2\C=C/C=C\C=C/C=C\C[C@H](C)OC(=O)/C=C\[C@H]3O[C@@H]3C[C@H](O)C[C@]3(O)C[C@@H](O)[C@@H](C(=O)O)[C@H](C2)O3)[C@H](O)[C@H](N)[C@@H]1O`, in experiment [1], the activation was 17.7%. Moreover, the Potency result in experiment [2], in experiment [5], in experiment [7], in experiment [9] and in [8] was “inactive” throughout. In addition, the viability in experiment [3] is 112%.
As for `COc1ccc2[nH]c(S(=O)Cc3ncc(C)c(OC)c3C)nc2n1` (stereo unspecified), in [1], the activation is 10.7% and 10%. Also, the Potency entry in experiment [2], in experiment [7], in experiment [9] and in experiment [8] was “inactive” in each case. Besides, in experiment [3], the viability is 109%.
On to `CC(=O)O[C@H]1C[C@@H]2CC[C@@H]3[C@H](CC[C@@]4(C)[C@H]3C[C@H]([N+]3(C)CCCCC3)[C@@H]4OC(C)=O)[C@@]2(C)C[C@@H]1N1CCCCC1`, for which, in experiment [1], the activation is 9.6%. Besides, the viability in [3] was 116%. For the same compound, the Potency result in experiment [4], in experiment [5], in experiment [6] and in experiment [7] was “inactive” in each case.
Consider `COc1ccc(-c2nc3ccc(C4=NNC(=O)CC4C)cc3[nH]2)cc1` (stereo unspecified), for which, in experiment [1], the activation is 15.8%. The Potency result in [2] was “inactive”. Moreover, the Potency in experiment [4] was 18.6 µM (active); in [6], 8.33 µM (active); in [7], 11.8 µM (active).
For the compound `CCOc1cc(C(C)(C)C)ccc1C1=N[C@@](C)(c2ccc(Cl)cc2)[C@@](C)(c2ccc(Cl)cc2)N1C(=O)N1CCN(CC(=O)N2CCOCC2)CC1`, the activation in experiment [1] is 35.5%. Besides, the Potency entry in experiment [2] is “inactive”. The Potency was 11.5 µM (active) in experiment [4]; 1.63 µM (active) in [5]; 4.09 µM (active) in [7]; 7.28 µM (active) in experiment [9]; 9.17 µM (active) in [8].
Take `C[C@H](Nc1ncnc2nc[nH]c12)c1cc2ccc(F)cc2nc1-c1ccccn1`: in experiment [1], the activation was 5%. Besides, the Potency result in [2] is “inactive”. For the same compound, the Potency in [9] is 18.6 µM (active).
`C[C@H](Nc1ncnc2nc[nH]c12)c1cc2cccc(Cl)c2c(=O)n1-c1ccccc1`: the activation in experiment [1] was 7%. For the same compound, the Potency result in experiment [2] was “inactive”. Further, the Potency in [3] was 18.6 µM (active); in experiment [4], 0.934 µM (active); in [7], 1.32 µM (active).
For `CC1(C)O[C@@H]2C[C@H]3[C@@H]4CCC5=CC(=O)C=C[C@]5(C)[C@@]4(F)[C@@H](O)C[C@]3(C)[C@]2(C(=O)CO)O1`, the activation in [1] is -9.6%. Besides, in [3], the viability is 115%. Besides, the Potency result in [4], in experiment [5], in [6] and in [7] was “inactive” each time.
